Source: PubChem BioAssay
Activity calls are given as the source filed them. No rule for the calls is given here. Positions of bridges follow the written chain, without caps; N, C: chain ends. Non-standard residues stand in square brackets, D forms with d. Residues, ends and D or L forms follow the SMILES beside them. ξ: configuration not given here. *: point of attachment. ξDab(CH2SO3H) = NC(CCNCS(=O)(=O)O)C(=O)O; Heptanoyl(6-Me) = CC(C)CCCCC(=O)*; Dab = NCC[CH](N)C(=O)O

System: Aerobactin synthetase IucA (Klebsiella pneumoniae hvKP1)
Test: IucA enzyme inhibition, primary screen, biochemical, Spectrum library (AID 1346200);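 also: 100% = wells without compound and 0% = wells lacking enzyme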
Conditions: malachite green pyrophosphate, A620, at 8 µM, hits give low values

Row | Compound | activity remaining
1 | C/C1=C\CC(C)(C)/C=C/CC2(C)OC2CC1 (stereo unspecified) | 107% (inactive)
2 | O=c1c(O)c(-c2ccc(O)c(O)c2)oc2cc(O)ccc12 | 101% (inactive)
3 | CN1CCCN=C1COC(=O)C(O)(c1ccccc1)C1CCCCC1 (stereo unspecified) | 108% (inactive)
4 | O=C(O)c1ccc(S(=O)(=O)N(Cl)Cl)cc1 | 113% (inactive)
5 | CN(C)C(=O)Nc1ccc(Cl)c(Cl)c1 | 109% (inactive)
6 | NC(Cc1c[nH]c2ccccc12)C(=O)O (stereo unspecified) | 107% (inactive)
7 | Nc1nc(N)c2nc(CNc3ccc(C(=O)NC(CCC(=O)O)C(=O)O)cc3)cnc2n1 (stereo unspecified) | 102% (inactive)
8 | Cc1ccc2c(c1)CC[C@H]1CC(=O)CC[C@]21C | 112% (inactive)
9 | C=C1C2CC[C@@]3(C)[C@H](c4ccoc4)OC(=O)C[C@]13O[C@H]1CC(=O)C(C)(C)[C@H](C(O)C(=O)OC)[C@@]21C (stereo partly specified) | 95.2% (inactive)
10 | Nc1ccc(N=Nc2ccccc2)c(N)n1 | 112% (inactive)
11 | CCN(CC)Cc1ccc(Nc2ccnc3cc(Cl)ccc23)cc1O | 102% (inactive)
12 | Nc1nccs1 | 89.3% (inactive)
13 | COc1cc(OC)c2c(=O)c(OC)c(-c3ccc(OC)c(OC)c3)oc2c1 | 120% (inactive)
14 | Nc1c(Br)cc(Br)cc1CNC1CCC(O)CC1 (stereo unspecified) | 93.2% (inactive)
15 | COc1cc(O)cc(/C=C/c2ccccc2)c1 | 104% (inactive)
16 | COc1cc(N)c(Cl)cc1C(=O)NC1CCN(Cc2ccccc2)CC1 | 119% (inactive)
17 | Cc1ccc(O)cc1 | 102% (inactive)
18 | COC(=O)c1c(C)cc(O)cc1O | 89.5% (inactive)
19 | Nc1nc2ncc(=O)[nH]c2c(=O)[nH]1 | 121% (inactive)
20 | O=C1c2ccccc2C(=O)C1c1ccccc1 | 121% (inactive)
21 | COc1cccc(O)c1O | 110% (inactive)
22 | CC1(C)CC[C@]2(C(=O)O)CC[C@]3(C)C(=CCC4[C@@]5(C)CC[C@H](O)C(C)(C)C5[C@H](O)C[C@]43C)C2C1 (stereo partly specified) | 76.1% (inactive)
23 | COc1cc([C@@H]2c3cc4c(cc3C(OC3O[C@@H]5COC(C)O[C@H]5[C@H](O)[C@H]3O)C3COC(=O)[C@@H]32)OCO4)cc(OC)c1O (stereo partly specified) | 102% (inactive)
24 | C=CCCCCCCCCCCCC(O)CC(O)COC(C)=O (stereo unspecified) | 116% (inactive)
25 | CCC(C)C1NC(=O)C(CCNCS(=O)(=O)O)NC(=O)C(NC(=O)C(CCNCS(=O)(=O)O)NC(=O)C(NC(=O)C(CCNCS(=O)(=O)O)NC(=O)CCCCC(C)C)C(C)O)CCNC(=O)C(C(C)O)NC(=O)C(CCNCS(=O)(=O)O)NC(=O)C(CCNCS(=O)(=O)O)NC(=O)C(C(C)CC)NC1=O (stereo unspecified) ({Heptanoyl(6-Me)}-[ξDab(CH2SO3H)]T[ξDab(CH2SO3H)][Dab][ξDab(CH2SO3H)]II[ξDab(CH2SO3H)][ξDab(CH2SO3H)]T; lactam 4-C; configuration not given here) | 120% (inactive)
26 | COC(=O)Nc1nc2ccc(S(=O)c3ccccc3)cc2[nH]1 (stereo unspecified) | 110% (inactive)
